Assay outcomes from PubChem BioAssay.
Most compounds without a hit are left out; they make up all but 4.1% or so of the library.
ssDAF-12 act = activators of S. stercoralis DAF-12 nuclear receptor | 1% of 370,000 active | HEK293 ssDAF-12/GRIP1 lit1-tk-luc reporter, luminescence; % of 3 µM dafachronic acid response | activation, % at 6.8 µM;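 active = activation above the mean over all tested compounds plus 3 SD, cut at about 0.9% in these data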;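 note: 0% = DMSO-only wells and 100% = 3 µM delta7-dafachronic acid wells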
hgDAF12 agonist = hgDAF-12 agonism, primary luciferase screen; HEK293 GAL4-hgDAF12 UAS-luciferase reporter, agonist luminescence; normalized to butyrate control; activation, % at 6.8 µM; 1.8% of 370,000 active;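 active = activation above a cutoff set at the mean of all screened compounds plus 3 SD, cut at about 10% in these data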;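 note: 0% = DMSO wells and 100% = sodium butyrate wells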
DAX1 inh-1 = inhibitors of human orphan nuclear receptor DAX1 (NR0B1); P51843; HEK293 Gal4-DAX1 luciferase reporter, luminescence; inhibition, % at 6.75 µM; 0.99% of 340,000 active; AID 504766;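 active = inhibition above the mean over all tested compounds plus 3 SD, cut at about 4.2% in these data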;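 note: 0% = DAX1-transfected cells with DMSO and 100% = empty-vector control cells with DMSO; inhibition shows as a rise in luminescence from relieved DAX1 repression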
Target sequence (P51843 207-470 limits assumed): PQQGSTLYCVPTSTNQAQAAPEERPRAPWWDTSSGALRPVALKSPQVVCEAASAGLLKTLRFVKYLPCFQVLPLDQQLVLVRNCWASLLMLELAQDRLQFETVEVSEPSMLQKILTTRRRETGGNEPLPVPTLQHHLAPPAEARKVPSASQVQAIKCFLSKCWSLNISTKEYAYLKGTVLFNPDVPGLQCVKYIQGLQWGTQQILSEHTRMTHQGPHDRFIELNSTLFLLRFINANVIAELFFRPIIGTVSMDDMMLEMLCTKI
hcDAF-12 act = H. contortus DAF-12 activation, primary screen; activation, % at 6.8 µM; AID 652067; HEK293 hcDAF-12 lit1-tk-luc reporter, luminescence; 0% DMSO, 100% Δ7-dafachronic acid; 1.4% of 370,000 active;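 active = activation above the mean of all tested compounds plus 3 SD, cut at about 5.5% in these data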;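 note: 100% = response to 3 µM Δ7-dafachronic acid high control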
DAX1 inh-2 = inhibitors of DAX1 repression of SF-1 activated StAR promoter; HEK293T StAR-luciferase reporter, SF-1/DAX-1 repression relief; inhibition, % at 6.8 µM; 1.1% of 370,000 active; AID 652010;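 active = inhibition above the mean over all tested compounds plus 3 SD, cut at about 3.6% in these data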;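 note: 0% = DAX-1 cells with DMSO and 100% = cells lacking DAX-1 with DMSO; higher inhibition means more luminescence from relief of DAX-1 repression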
PolyA inhibitor = blocks polyadenylation in yeast reporter cells. 0.02% of 300,000 active. S. cerevisiae SKY197-pL101 polyadenylation reporter, beta-gal luminescence; efflux-impaired pdr1/pdr3 knockout yeast; score 100 = 6 SD above DMSO. activity score, % at 12 µM;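 active = lowest replicate activity score at least 50, where 100 means six control SD above control mean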;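 note: yeast exposed to compound for 9 h at 30 °C; higher score means more reporter readthrough which indicates perturbed polyadenylation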
DAX1 conf = NR0B1 (human) inhibition, confirmation; shares compounds with DAX1 inh-2; HEK293T StAR-promoter luciferase reporter, SF-1/DAX-1 repression; inhibition, % at 6.8 µM; 87% of 2,400 active;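 active = inhibition above the average of every tested compound plus 3 SD, cut at about 3.8% in these data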;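 note: 0% = DAX-1 cells with DMSO and 100% = no DAX-1 control cells with DMSO; active compounds raise luminescence by relieving repression of the StAR reporter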
SF1 mutant ctr = nonselective inhibitor or artifact in SF-1 mutant DAX1 counter-screen; shares compounds with DAX1 inh-2; HEK293 StAR-luciferase, SF-1 AF2 mutant, luminescence; inhibition, % at 6.8 µM; 78% of 2,400 active; AID 652136;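 active = inhibition above the mean of all tested compounds plus 3 SD, cut at about 3% in these data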;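 note: 0% = DAX-1 transfected cells with DMSO and 100% = cells without DAX-1 with DMSO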
* hit, by the source's call; · = no result shown.

SMILES | ssDAF-12 act | hgDAF12 agonist | DAX1 inh-1 | hcDAF-12 act | DAX1 inh-2 | PolyA inhibitor | DAX1 conf | SF1 mutant ctr
CC(C)(C)OC(=O)N1C[C@@]23C[C@H](c4cccc(F)c4)[C@@H](C[C@@H]2S1(=O)=O)O3 | -1 | -2 | · | -2 | 0 | · | · | ·
COc1ccc(-c2cc(=O)c3c(C)cc(O)cc3o2)cc1 | 1.8* | 12* | 2 | 6.5* | 5.6* | · | 13* | 4.6*
CCN(CCn1cccn1)C(=O)c1cc(COc2ccccc2SC)on1 | 0 | 10 | 3 | 1 | 4.6* | -9 | 7.1* | 5.4*
Cc1ccc2nc(-c3ccc(Cl)cc3)c(Cc3ccccn3)n2c1 | -1 | 11* | · | 5 | 6.7* | · | 14* | 4.5*
Cc1cccc(CN[C@@H]2CC[C@@]34CCCN3C(=O)CCC[C@H]4C2)c1 | -1 | -2 | · | -2 | · | · | · | ·
CN(C(=O)c1cccc(NC(=O)Cc2ccc(NC(=O)C3CCN(C(=O)C4CC4)CC3)cc2)c1)C1CCC1 | 0 | 0 | -2 | 1 | 5.0* | · | 2 | 2
Cc1nc2cc(NC(=O)Nc3nccs3)ccc2n1C | 0 | 11* | 1 | 4 | 4.6* | -4 | 15* | 8.5*
OCCOc1ccc(CN2CCN(CCCc3ccccc3)C(CCO)C2)cc1 (stereo not given) | -1 | -1 | 2 | -1 | 1 | 10 | · | ·
O=C(O)c1ccc(-c2nc3ccccc3s2)o1 | -1 | 5 | -3 | 2 | 1 | 3 | · | ·
CCCCN(C)CCNC(=O)CN1C(=O)CSc2ccc(S(=O)(=O)N3CCCC3)cc21 | -1 | 2 | 1 | 0 | 7.2* | -5 | 3 | 1
CCN(CC)S(=O)(=O)c1ccc(NC(=O)c2cccs2)cc1 | -1 | 2 | 1 | -1 | -1 | -3 | · | ·
O=C(O)/C=C/c1cnn(-c2ccccc2)c1 | -1 | 3 | -2 | 1 | 5.0* | 8 | 7.3* | 3.5*
COC(=O)[C@]12C[C@H](CC(=O)NCCCCc3ccccc3)C(=O)N(Cc3ccco3)C1=C[C@H](C(C)(C)C)O[C@@H]2C | -2 | -4 | · | 0 | -1 | · | · | ·
O=C(c1ccco1)N1CCN(c2ccc(N3CCCCC3)nn2)CC1 | 0 | 4 | 2 | 4 | 7.8* | 2 | 7.3* | 6.4*
O=c1[nH]cnc2nn(C3OC(CO)C(O)C3O)nc12 (stereo not given) | -1 | 2 | · | 1 | 0 | · | · | ·
Cc1nnc(N2C(=O)C(O)=C(C(=O)c3ccco3)C2c2ccc(F)cc2)s1 (stereo not given) | -1 | 2 | 0 | -1 | -1 | 27 | · | ·
O=C1CCC2(CCCCC2)N1CCCO | 0 | -3 | · | 0 | -1 | · | · | ·
O=C(CSc1nnc(-c2ccccc2Cl)o1)Nc1ccccn1 | -1 | 11* | -1 | 3 | 6.1* | 7 | 17* | 6.7*
Cc1nnc(NC(=O)c2ccc3ccccc3c2)s1 | 0 | 7 | 1 | 2 | 5.4* | -24 | 10* | 5.4*
O=C(Nc1ccc(F)c(Cl)c1)N1CCCCCC1 | 0 | 5 | 1 | 1 | 4.7* | -3 | 5.2* | 5.8*
Cc1ccc2c(c1)NC(=O)CC(c1ccccc1)=N2 | -1 | 1 | 1 | -1 | 1 | 15 | · | ·
COc1ccc2nc(N3CCN(C(=O)C4COc5ccccc5O4)CC3)sc2c1 (stereo not given) | -1 | 10 | 0 | 2 | 7.1* | 14 | 11* | 5.5*
C/C(=N\NC(=O)c1cccc(C)c1O)c1ccc(NC(=O)Cc2ccccc2)cc1 | 0 | 10 | 2 | 6.5* | 6.0* | 7 | 4.8* | 3.8*
